HIV Env fusion = inhibitors of HIV Env-mediated cell fusion. HeLa-JRFL Env/CEM21 cell fusion, luciferase. AID 651610. inhibition, % at 12.3 µM. hit rate 1.1% among 360,000;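 active = mean replicate inhibition score of at least 50 and every replicate individually at or above 50; inconclusive = only one of the two criteria met; inactive = mean below 50 and not all replicates reaching 50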;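 note: 0% = plate neutral controls and 100% = maraviroc near 300 nM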
esBAF inh = inhibitors of esBAF chromatin remodeling in mouse ES cells | Bmi1-luciferase knock-in reporter, 24 h; 100% = twice the neutral-well signal | reporter increase, % at 12.5 µM | hit rate 2% among 350,000; in the data active = activation above about 40%; inconclusive = no clear call, values can overlap the other calls;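 note: 0% = median of the plate's neutral control wells and 100% = double that signal; a rise in the Bmi1 reporter signal indicates esBAF inhibition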
Wnt bcat act = activates Wnt/beta-catenin signaling in a reporter cell assay; activator, plate reader; activation, % at 9.35 µM; hit rate 1.2% among 300,000; AID 743398; in the data active = activation above about 30%, passing the limit was not always enough; inconclusive = no clear call, values can overlap the other calls;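 note: 0% = neutral control wells and 100% = positive control wells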
miR-122 sensor = inhibitors of miR-122 in Huh7 cells. activation (reporter increase), % at 12.5 µM. hit rate 0.3% among 340,000. Huh7 miR-122 Renilla luciferase sensor, 48 h; neutral wells = 0, positive control = 100;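 active = mean replicate activation score at least 90 and every replicate individually at or above 90; inconclusive = only one of the two criteria met; inactive = neither criterion met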;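 note: higher luciferase means less miR-122 activity so hits act as miR-122 inhibitors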
MITF TRPM1 HTS = activators of MITF-driven TRPM1 promoter activity in SK-MEL-5 cells; SK-MEL-5 TRPM1-promoter luciferase, 24 h; % of positive control, neutral wells = 0; activation, % at 12.5 µM; hit rate 0.75% among 300,000; AID 588334;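 active = mean activation of at least 80% with every replicate also reaching 80%; inconclusive = mean reaches 80% but some replicate falls short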;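 note: 0% = neutral control wells and 100% = parthenolide positive control wells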
The depositor's hits bear a star; [ ] = another dose, or the depositor's remark. The list is not random: actives were taken first. Their share in the collection is about 3.4%.

`COCCCNC(=S)NNC(=O)c1csc(C)n1` gave HIV Env fusion -22, esBAF inh -5, Wnt bcat act 41* and MITF TRPM1 HTS -12.
`NC(=O)c1sc2nc3c(cc2c1N)CCCCCC3` gave HIV Env fusion 6, esBAF inh 46*, Wnt bcat act 7 and MITF TRPM1 HTS 74.
Screening CCCCn1c(SCC(=O)Nc2ccc3c(c2)OCO3)nc2c1c(=O)n(C)c(=O)n2C returned HIV Env fusion 79*, esBAF inh 12, miR-122 sensor 5 and MITF TRPM1 HTS -6.
For O=[N+]([O-])c1ccc(C=NN2CCCCCC2)cc1 the results were HIV Env fusion -117, esBAF inh 69*, Wnt bcat act 60*, miR-122 sensor -9 and MITF TRPM1 HTS 41.
`O=C(NC(=S)NC1CCCCCC1)c1cncc(Br)c1` gave Wnt bcat act 37* and MITF TRPM1 HTS 95*.
Cc1ccc(Cc2c(-c3cccc(Cl)c3)nc3ccc(C)cn23)cc1 was read as HIV Env fusion 62*, esBAF inh 19, Wnt bcat act 0 and miR-122 sensor 24.
For O=C(Nc1ccc(-c2nc3ccccc3s2)cc1)c1cc(-n2cnnc2)ccc1Cl the results were esBAF inh 60*, Wnt bcat act 4 and MITF TRPM1 HTS -49.
Screening CCN(CC)C(=O)c1ncn2c1C(=O)N[C@@H](C)C2 returned HIV Env fusion 45 and Wnt bcat act -1.
`C/C(=N\OC(=O)c1cccc(C(F)(F)F)c1)c1sc(-c2ccccc2)nc1C` gave esBAF inh 77*, miR-122 sensor 1 and MITF TRPM1 HTS inconclusive.
Screening CC(C)[C@@H](CO)NC(=O)c1ccc2c3n(nc2c1)-c1ccc(Cl)cc1CO3 returned HIV Env fusion -129, esBAF inh 59*, Wnt bcat act 45*, miR-122 sensor -8 and MITF TRPM1 HTS 89*.
CC1CCN(C(=O)Cn2nnc(-c3cccs3)n2)CC1 was read as HIV Env fusion -27, esBAF inh 48*, Wnt bcat act 5, miR-122 sensor -4 and MITF TRPM1 HTS 38.
O=C(Nc1ccc(-c2ccccc2)cc1)[C@H]1[C@H](CO)[C@H]2Cn3c(cccc3=O)[C@@H]1N2Cc1cccnc1 was read as esBAF inh -1 and miR-122 sensor 2[16.7 µM].
For N#Cc1nc(-c2cccc3ccccc23)oc1NCCN1CCCCC1 the results were HIV Env fusion -24, esBAF inh 6, Wnt bcat act 4 and miR-122 sensor -1.
For CCOC(=O)N1CCN(C(=O)CSCC(=O)Nc2nc(-c3ccc4c(c3)OCO4)cs2)CC1 the results were esBAF inh inconclusive, Wnt bcat act 0, miR-122 sensor 0 and MITF TRPM1 HTS 17.
Screening COc1ccc(CNC(=O)Cn2cccc2C(=O)c2ccccc2)cc1 returned HIV Env fusion -6, esBAF inh 53*, Wnt bcat act 7, miR-122 sensor -1 and MITF TRPM1 HTS 68.
`NS(=O)(=O)c1ccc(NC2=CC(=O)C(=O)c3ccccc32)cc1` gave HIV Env fusion -3, esBAF inh 6 and Wnt bcat act 0.
CC1=C(C(=O)OCc2ccc3c(c2)OCO3)C(c2ccccc2)NC(=O)N1 (centres undefined) was read as HIV Env fusion 107*, esBAF inh -40, Wnt bcat act -14, miR-122 sensor 36 and MITF TRPM1 HTS -28.
`CCC(=O)NC[C@H]1[C@H](c2ccccc2)[C@@H](CO)N1C(=O)C1CCC1` gave esBAF inh -1 and miR-122 sensor 58[16.7 µM].
c1ccc(-c2noc(C3CCCCC3)n2)nc1 was read as HIV Env fusion -59, esBAF inh 1, Wnt bcat act 36*, miR-122 sensor 4 and MITF TRPM1 HTS 72.
OC[C@H]1OC(Nc2ccc(N=Nc3ccccc3)cc2)[C@@H](O)[C@@H](O)[C@@H]1O (some centres undefined) was read as HIV Env fusion -43, Wnt bcat act 16 and miR-122 sensor -3.
`COc1ccc(N(CC(=O)NCCSC2CCCCC2)S(=O)(=O)c2ccccc2)c(OC)c1` gave HIV Env fusion 64*, esBAF inh 0, Wnt bcat act 0, miR-122 sensor -1 and MITF TRPM1 HTS -3.
